# The campaign covered roughly 5,500 compounds. About 2,000 (36%) were called active. About 18% were inconclusive and are not listed. Some of the results follow. Unmarked numbers belong to inactive results. No stated cut-off is given here; in the data, active means normalized growth mostly below about 0.91 (no sharp cut-off); inconclusive means no clear call, values can overlap the other calls; inactive means mostly above about 0.92.
# Assay: chemical genetic growth profiling, strain panel (AID 1159580);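 further: tested at 20 µM; growth read once vehicle control cultures reached saturation at 30 °C; 1 = growth at the plate median or of vehicle wells; lower values mean less growth of the strain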
# Conditions: growth OD
compound,measurement,setting,value
Nc1c2ccccc2nc2ccccc12 (tested in a mixture with another compound),normalized growth,"S. cerevisiae deletion strains, locus YKL009W, strain mrt4, active compounds read low",0.811 (active)
same,normalized growth,"S. cerevisiae deletion strains, locus YKL068W, active compounds read low",0.969
same,normalized growth,"S. cerevisiae deletion strains, locus YKL085W, strain MDH1 (second series), active compounds read low",0.899 (active)
same,normalized growth,"S. cerevisiae deletion strains, locus YKL085W, strain MDH1, active compounds read low",0.899 (active)
same,normalized growth,"S. cerevisiae deletion strains, locus YKL160W, strain elf1, active compounds read low",0.597 (active)
same,normalized growth,"S. cerevisiae deletion strains, locus YKL190W, strain CNB1, active compounds read low",0.717 (active)
same,normalized growth,"S. cerevisiae deletion strains, locus YKR001C, strain vps1, active compounds read low",0.292 (active)
same,normalized growth,"S. cerevisiae deletion strains, locus YKR026C, strain gcn3, active compounds read low",0.957
same,normalized growth,"S. cerevisiae deletion strains, locus YKR091W, strain srl3, active compounds read low",0.95
same,normalized growth,"S. cerevisiae deletion strains, locus YLL001W, strain dnm1, active compounds read low",0.603 (active)
same,normalized growth,"S. cerevisiae deletion strains, locus YLL026W, active compounds read low",0.707 (active)
same,normalized growth,"S. cerevisiae deletion strains, locus YLL041C, strain sdh2, active compounds read low",0.897 (active)
same,normalized growth,"S. cerevisiae deletion strains, locus YLR027C, strain aat2, active compounds read low",0.604 (active)
same,normalized growth,"S. cerevisiae deletion strains, locus YLR039C, strain RIC1, active compounds read low",0.601 (active)
same,normalized growth,"S. cerevisiae deletion strains, locus YLR058C, strain SHM2, active compounds read low",0.538 (active)
same,normalized growth,"S. cerevisiae deletion strains, locus YLR102C, strain apc9, active compounds read low",0.943
same,normalized growth,"S. cerevisiae deletion strains, locus YLR113W, strain HOG1, active compounds read low",0.506 (active)
same,normalized growth,"S. cerevisiae deletion strains, locus YLR221C, strain rsa3, active compounds read low",0.634 (active)
same,normalized growth,"S. cerevisiae deletion strains, locus YLR258W, strain gsy2, active compounds read low",0.603 (active)
same,normalized growth,"S. cerevisiae deletion strains, locus YLR262C, strain YPT6 (second series), active compounds read low",0.573 (active)
same,normalized growth,"S. cerevisiae deletion strains, locus YLR262C, strain YPT6, active compounds read low",0.604 (active)
same,normalized growth,"S. cerevisiae deletion strains, locus YLR268W, strain sec22, active compounds read low",0.622 (active)
same,normalized growth,"S. cerevisiae deletion strains, locus YLR320W, strain mms22, active compounds read low",0.507 (active)
same,normalized growth,"S. cerevisiae deletion strains, locus YLR330W, strain CHS5, active compounds read low",0.826 (active)
same,normalized growth,"S. cerevisiae deletion strains, locus YLR342W, strain FKS1 (second series), active compounds read low",0.662 (active)
same,normalized growth,"S. cerevisiae deletion strains, locus YLR342W, strain FKS1, active compounds read low",0.945
same,normalized growth,"S. cerevisiae deletion strains, locus YLR357W, strain rsc2, active compounds read low",1.11
same,normalized growth,"S. cerevisiae deletion strains, locus YLR370C, strain arc18, active compounds read low",0.803 (active)
same,normalized growth,"S. cerevisiae deletion strains, locus YLR371W, strain rom2, active compounds read low",0.98
same,normalized growth,"S. cerevisiae deletion strains, locus YLR384C, strain iki3, active compounds read low",0.932
same,normalized growth,"S. cerevisiae deletion strains, locus YLR418C, strain cdc73, active compounds read low",0.723 (active)
same,normalized growth,"S. cerevisiae deletion strains, locus YML016C, strain PPZ1, active compounds read low",0.714 (active)
same,normalized growth,"S. cerevisiae deletion strains, locus YML032C, strain rad52, active compounds read low",0.37 (active)
same,normalized growth,"S. cerevisiae deletion strains, locus YML120C, strain ndi1, active compounds read low",0.439 (active)
same,normalized growth,"S. cerevisiae deletion strains, locus YML124C, strain tub3, active compounds read low",0.84 (active)
same,normalized growth,"S. cerevisiae deletion strains, locus YMR058W, strain fet3, active compounds read low",0.69 (active)
same,normalized growth,"S. cerevisiae deletion strains, locus YMR078C, strain ctf18, active compounds read low",0.642 (active)
same,normalized growth,"S. cerevisiae deletion strains, locus YMR125W, strain sto1, active compounds read low",0.963
same,normalized growth,"S. cerevisiae deletion strains, locus YMR129W, active compounds read low",0.844 (active)
same,normalized growth,"S. cerevisiae deletion strains, locus YMR205C, strain PFK2, active compounds read low",0.669 (active)
same,normalized growth,"S. cerevisiae deletion strains, locus YMR223W, strain ubp8, active compounds read low",0.579 (active)
same,normalized growth,"S. cerevisiae deletion strains, locus YMR231W, strain pep5, active compounds read low",0.94
same,normalized growth,"S. cerevisiae deletion strains, locus YMR263W, strain SAP30, active compounds read low",0.746 (active)
same,normalized growth,"S. cerevisiae deletion strains, locus YMR307W, strain GAS1, active compounds read low",0.806
same,normalized growth,"S. cerevisiae deletion strains, locus YNL067W, strain RPL9B, active compounds read low",0.477 (active)
same,normalized growth,"S. cerevisiae deletion strains, locus YNL071W, strain lat1, active compounds read low",0.958
same,normalized growth,"S. cerevisiae deletion strains, locus YNL128W, strain TEP1, active compounds read low",0.76 (active)
same,normalized growth,"S. cerevisiae deletion strains, locus YNL153C, strain GIM3, active compounds read low",0.701 (active)
same,normalized growth,"S. cerevisiae deletion strains, locus YNL183C, strain NPR1, active compounds read low",0.483 (active)
same,normalized growth,"S. cerevisiae deletion strains, locus YNL209W, strain ssb2, active compounds read low",0.729 (active)
same,normalized growth,"S. cerevisiae deletion strains, locus YNL233W, strain BNI4, active compounds read low",0.707 (active)
same,normalized growth,"S. cerevisiae deletion strains, locus YNL248C, strain rpa49, active compounds read low",0.599 (active)
same,normalized growth,"S. cerevisiae deletion strains, locus YNL250W, strain rad50, active compounds read low",0.782 (active)
same,normalized growth,"S. cerevisiae deletion strains, locus YNL271C, strain bni1, active compounds read low",0.891 (active)
same,normalized growth,"S. cerevisiae deletion strains, locus YNL298W, strain CLA4, active compounds read low",0.858 (active)
same,normalized growth,"S. cerevisiae deletion strains, locus YNL307C, strain MCK1, active compounds read low",0.439 (active)
same,normalized growth,"S. cerevisiae deletion strains, locus YNL322C, strain KRE1 (second series), active compounds read low",0.981
same,normalized growth,"S. cerevisiae deletion strains, locus YNL322C, strain KRE1, active compounds read low",0.771 (active)
same,normalized growth,"S. cerevisiae deletion strains, locus YNR049C, strain mso1, active compounds read low",0.899 (active)
same,normalized growth,"S. cerevisiae deletion strains, locus YNR052C, strain pop2, active compounds read low",0.732 (active)
same,normalized growth,"S. cerevisiae deletion strains, locus YOL006C, strain TOP1, active compounds read low",0.475 (active)
same,normalized growth,"S. cerevisiae deletion strains, locus YOL012C, strain htz1",2.2 [resistant] (active)
same,normalized growth,"S. cerevisiae deletion strains, locus YOL147C, strain pex11, active compounds read low",0.832 (active)
same,normalized growth,"S. cerevisiae deletion strains, locus YOR001W, strain rrp6, active compounds read low",0.508 (active)
same,normalized growth,"S. cerevisiae deletion strains, locus YOR061W, strain CKA2, active compounds read low",0.744 (active)
same,normalized growth,"S. cerevisiae deletion strains, locus YOR069W, strain VPS5, active compounds read low",0.825 (active)
same,normalized growth,"S. cerevisiae deletion strains, locus YOR070C, strain gyp1, active compounds read low",0.732 (active)
same,normalized growth,"S. cerevisiae deletion strains, locus YOR080W, strain dia2, active compounds read low",0.816 (active)
same,normalized growth,"S. cerevisiae deletion strains, locus YOR083W, strain WHI5, active compounds read low",0.56 (active)
same,normalized growth,"S. cerevisiae deletion strains, locus YOR106W, strain vam3, active compounds read low",0.529 (active)
same,normalized growth,"S. cerevisiae deletion strains, locus YOR136W, strain idh2, active compounds read low",0.866 (active)
same,normalized growth,"S. cerevisiae deletion strains, locus YOR144C, strain elg1, active compounds read low",0.766 (active)
same,normalized growth,"S. cerevisiae deletion strains, locus YOR184W, strain ser1, active compounds read low",0.535 (active)
same,normalized growth,"S. cerevisiae deletion strains, locus YOR231W, strain MKK1, active compounds read low",0.41 (active)
same,normalized growth,"S. cerevisiae deletion strains, locus YOR265W, strain rbl2, active compounds read low",0.851 (active)
same,normalized growth,"S. cerevisiae deletion strains, locus YOR270C, strain vph1, active compounds read low",0.577 (active)
same,normalized growth,"S. cerevisiae deletion strains, locus YOR290C, strain snf2, active compounds read low",0.379 (active)
same,normalized growth,"S. cerevisiae deletion strains, locus YOR316C, strain cot1, active compounds read low",0.938
same,normalized growth,"S. cerevisiae deletion strains, locus YPL051W, strain arl3, active compounds read low",0.628 (active)
same,normalized growth,"S. cerevisiae deletion strains, locus YPL055C, strain LGE1, active compounds read low",0.572 (active)
same,normalized growth,"S. cerevisiae deletion strains, locus YPL078C, strain atp4, active compounds read low",0.727 (active)
same,normalized growth,"S. cerevisiae deletion strains, locus YPL106C, strain sse1, active compounds read low",0.779 (active)
same,normalized growth,"S. cerevisiae deletion strains, locus YPL240C, strain hsp82, active compounds read low",0.618 (active)
same,normalized growth,"S. cerevisiae deletion strains, locus YPL241C, strain CIN2, active compounds read low",0.935
same,normalized growth,"S. cerevisiae deletion strains, locus YPL256C, strain CLN2, active compounds read low",0.499 (active)
same,normalized growth,"S. cerevisiae deletion strains, locus YPR119W, strain clb2, active compounds read low",0.85 (active)
same,normalized growth,"S. cerevisiae deletion strains, locus YPR141C, strain kar3, active compounds read low",1
same,normalized growth,"S. cerevisiae deletion strains, locus YPR163C, strain tif3, active compounds read low",0.964
same,normalized growth,"S. cerevisiae deletion strains, locus YPR167C, strain met16, active compounds read low",0.699 (active)
same,normalized growth,"S. cerevisiae deletion strains, strain wtn01, active compounds read low",0.549 (active)
same,normalized growth,"S. cerevisiae strains, strain wild type, active compounds read low",0.698 (active)

# Reference: PubChem BioAssay AID1159580 (chemical genetic matrix, 2015)
